About 2,700 (0.75%) of roughly 360,000 compounds were called active. Cut-off read from the data, not from the text of the source: active = inhibition above about 4.5%; inactive = the rest. Shown is part of a subset that was picked to be rich in actives.

The record followed here is PubChem BioAssay AID651718 (The Scripps Research Institute Molecular Screening Center, 2012).

The subject of the assay is Methionine sulfoxide reductase A (Bos taurus). The experiment in a line: bovine MsrA enzyme inhibitors, primary screen, biochemical, absorbance, HTS (AID 651718).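 Note: 0% = vehicle wells with enzyme and 100% = reference inhibitor wells.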 The conditions noted are these: purified bovine MsrA, absorbance read-out; at 15.5 µM; hits give high values.
`COCC1CCN(C(=O)C2CCC(=O)N(CC3CCCCC3)C2)CC1` (stereo not drawn): the inhibition is -0.21% (inactive).
As for `COc1cc(C=NC2CCCCC2)ccc1O`, the inhibition is 3.96% (inactive).
For `Cc1c(C=O)c2ccccc2n1CC(=O)O`, the inhibition was 2.23% (inactive).
The same measure for `CCCCn1c(N)c(N(CCOC)C(=O)COc2c(C)cccc2C)c(=O)[nH]c1=O`: 0.79% (inactive).
For `CC(/C=N/NC(=O)c1ccncc1)=C\c1ccco1`, the inhibition is 4.8% (active).
The same measure for `O=C(N/N=C\c1ccc(-c2ccc(Cl)c(Cl)c2)o1)C(=O)N1CCCC1`: -0.58% (inactive); for `CC(C)=C1SC(N2CCN(c3ccc(C)c(Cl)c3)CC2)=NC1=O`: -1.4% (inactive); for `COc1cc(C2CC(=O)N3CN(Cc4ccccc4)CSC3=C2C#N)ccc1OCc1ccccc1` (stereo not drawn): 0.9% (inactive).
For the compound `C=CC1=CCN(S(=O)(=O)C(C)(C)C)[C@@H]1CCO`, the inhibition is -1.1% (inactive).
Regarding `Cc1cc(OC(=O)NCCc2ccc(F)cc2)ccc1F`, the inhibition was 0.24% (inactive).
For the compound `O=C(Nc1cccc(F)c1)[C@@H]1CCCN1`, the inhibition was 0.99% (inactive).
As to `COCCN(CCOC)S(=O)(=O)NC[C@H]1O[C@@H](n2cnc3c(N)ncnc32)[C@H](O)[C@@H]1O`, the inhibition was -0.9% (inactive).
Consider `NCCCCCC(=O)N/N=C/c1ccc2nccnc2c1`, for which the inhibition was 4.64% (active).
`CCCCCCCCN1C(=O)[C@@H](CC(=O)NCCCC)C[C@@]2(C(=O)OC)C1=C[C@H](C(C)(C)C)O[C@@H]2C`: the inhibition is 0.08% (inactive).
In the case of `O=c1[nH][nH]c2c1[C@H](c1ccc(Cl)cc1)O[C@H](CCc1ccccc1)C2`, the inhibition was -0.84% (inactive).
For the compound `COCc1cc(N2CCN(C(=O)OC(C)(C)C)C[C@@H]2C)ccc1N1CCN(Cc2ccccc2)[C@H](C)C1`, the inhibition was -0.33% (inactive).
Turning to `CC(/C=N/NC(=O)c1cc(-c2ccc3ccccc3c2)n[nH]1)=C\c1ccco1`, the inhibition is 2.77% (inactive).
On to `Cc1ccc(/C=N/NC(=S)NC2CCCCC2)o1`, for which the inhibition was 4.73% (active).
With `CCN(c1ccccc1)S(=O)(=O)c1ccc2[nH]c(=O)[nH]c2c1` the figure was 2.53% (inactive); with `Cc1ccc(N2C(=O)C3C4C=CC(CC4)C3C2=O)cc1Br` (stereo not drawn), -0.75% (inactive).
With `O=C(O)c1cccc(NC(=S)N/N=C/c2c[nH]c3ccccc23)c1` the figure was 5.25% (active); with `Cc1nc2ccccc2n1CC(=O)N/N=C/c1cccs1`, 0.96% (inactive); with `O=C(NCc1ccccc1)[C@H]1CCCN1C(=O)[C@H]1CCCN1C(=O)N1CCOCC1`, -0.41% (inactive).
Turning to `CCCN1C(=O)c2[nH]nc(-c3ccccc3)c2C1c1ccccc1` (stereo not drawn), the inhibition was 0.64% (inactive).
With `O=C(COC(=O)/C=C/c1cn(-c2ccccc2)nc1-c1cccnc1)Nc1ccc(Cl)cc1Cl` the figure was 0.05% (inactive).
With `CCCCOCC1CN(CCCC)S(=O)(=O)c2c(Oc3ccc(F)cc3)cccc2O1` (stereo not drawn), the inhibition is 0.09% (inactive).
Take `COc1ccc(/C=N/Nc2cc(N3CCOCC3)nc(C)n2)c(OC)c1`: the inhibition was 5.8% (active).
The same measure for `CSc1ccc(/C=C/C(=O)NC23CC4CC(CC(C4)C2)C3)cc1`: 3.33% (inactive); for `CC(C)CC(CCc1ccccc1)OS(N)(=O)=O` (stereo not drawn): 0.27% (inactive).
Regarding `CC(=O)N1C[C@@H](CO)[C@@H](N(C)C(=O)C(C)(C)C)C[C@H]1c1ccccc1Br`, the inhibition is 0.66% (inactive).
As to `CCc1nnc(NC(=O)[C@@H](NC(=O)c2cccc(C)c2)C(C)C)s1`, the inhibition was 0.82% (inactive).
The same measure for `COC(=O)c1c(-c2ccc(OC)cc2)c2c(c3c4ccccc4n(S(=O)(=O)c4ccc(C)cc4)c13)C(=O)N(C)C2`: 1.59% (inactive).
For `CCN1CCCC1CNC(=O)c1cc2cc(OC)c(OC)cc2[nH]1` (stereo not drawn), the inhibition is 2.2% (inactive).
On to `CC(=O)Nc1ccc(/C=N/NC(=O)c2cccs2)cc1`, for which the inhibition is 5.38% (active).
`CCOc1ccc(/C=N\NC(=O)c2c(C)nc3cc(C)ccn23)cc1`: the inhibition was 3.14% (inactive).
For the compound `CN1C(=O)CN2CCc3ccccc3C2c2cc(Cl)ccc21` (stereo not drawn), the inhibition is 1.04% (inactive).
With `CCOc1cc(/C=C2\SC(N3CCCCC3)=NC2=O)ccc1O` the figure was 4.93% (active).
With `Cc1c(C=O)c2ccccn2c1C(=O)c1ccncc1` the figure was 4.76% (active); with `CC(=O)N1N=C(c2ccccc2)OC1c1cccnc1` (stereo not drawn), 0.4% (inactive).
On to `COc1ccc(CCNC(=O)CCc2ccccc2O)cc1OC`, for which the inhibition was -1.41% (inactive).
The same measure for `O=C(O)C(CCc1ccccn1)c1ccccc1` (stereo not drawn): -0.84% (inactive); for `O=Cc1cn(-c2ccccc2)nc1-c1ccccn1`: 9.1% (active); for `CCn1ncc(Br)c1C(=O)Nc1cc(C)ccc1F`: 0.75% (inactive).
As to `Brc1cc(/C=N/n2cnnc2)oc1Br`, the inhibition was 2.05% (inactive).
As to `CCCC(=O)N1CCC1(C)C(=O)NS(=O)(=O)c1ccc(Cl)cc1` (stereo not drawn), the inhibition is -0.68% (inactive).
As for `Cc1ccc(OCCCC(=O)Nc2ccc(N3CCOCC3)cc2)cc1`, the inhibition was -1.28% (inactive).
As to `CCOC(=O)C1CSCCS(=O)(=O)N1Cc1ccc(Cl)cc1` (stereo not drawn), the inhibition was -0.33% (inactive).
Turning to `O=C(NCc1ccccc1)[C@H]1CCCN1C(=O)[C@@H]1CCCN1C(=O)c1ccc(Cl)cc1Cl`, the inhibition was -0.17% (inactive).
With `Cc1ccc(S(=O)(=O)Nc2nc(C)cc(N/N=C/c3ccc(O)cc3)n2)cc1`, the inhibition is 9.28% (active).
For the compound `NC(=O)c1ccc(-c2csnn2)cc1`, the inhibition is 1.41% (inactive).
Regarding `O=C(Nc1c(Cl)c(C2CC2)nn1-c1ccccc1)C(Cl)(Cl)Cl`, the inhibition was -0.78% (inactive).
Regarding `Cc1ccc(S(=O)(=O)N(C)c2ccc(OCC(=O)NC3=NCCS3)cc2)cc1`, the inhibition is -0.97% (inactive).
As to `COc1ccc(SSc2ccc(OC)cc2C(=O)O)c(C(=O)O)c1`, the inhibition was 3.29% (inactive).
On to `O=C(C(=O)N1CCC(CNC(=O)c2cccnc2Cl)CC1)c1cccs1`, for which the inhibition was 0.64% (inactive).
For the compound `CSc1ccc(/C=C2\NC(=O)NC2=O)cc1`, the inhibition is 7.41% (active).
On to `COc1ccc(C2/C(=C(/O)c3ccccc3)C(=O)C(=O)N2C)c(OC)c1` (stereo not drawn), for which the inhibition was 4.89% (active).
The same measure for `CN1CCN(CC(=O)C23CC4CC(CC(C4)C2)C3)CC1`: -0.74% (inactive); for `CSC1=NCCN1C(=O)c1ccc(S(=O)(=O)N2CCOCC2)cc1`: 0.32% (inactive); for `COc1ccccc1C1=CC(=O)C[C@H](c2ccc(F)cc2)C1`: 1.16% (inactive).
Turning to `CCNC(=S)NNC(=O)c1ccc2ncccc2c1`, the inhibition was 0.98% (inactive).
Turning to `CC1(C)CC(=O)C=C(c2ccc3ncccc3c2)C1`, the inhibition is 0.6% (inactive).
With `Cc1ccc(S(=O)(=O)c2c[nH]c3ccc(Cl)cc3c2=O)cc1`, the inhibition is -0.29% (inactive).
The same measure for `COC(=O)C1=C(C(=O)OC)C2C=C(C(C)C)C1C(=O)C2(C)O` (stereo not drawn): 0.16% (inactive); for `COC(=O)c1ccc(OC(=O)c2cnccn2)cc1`: 0.63% (inactive).
The same measure for `CN(CCO)c1ccc(/C=N/Nc2nncc3ccccc23)cc1`: 2.64% (inactive); for `O=C(COC(=O)COc1cc(Cl)c(Cl)cc1Cl)NC1CC1`: 3.33% (inactive); for `CC(C)Cc1oc(C(=O)O)cc1CN`: -1.34% (inactive).
`CN(C)C(=O)N1CCN(C(=O)[C@@H](Cc2ccccc2)NC(=O)[C@H]2O[C@@H](n3ccc(N)nc3=O)[C@H](O)[C@@H]2O)CC1`: the inhibition was 0.17% (inactive).
`Cc1ccccc1-n1c(C)cc(/C=N/NC(=O)c2ccc(CN3CCOCC3)cc2)c1C`: the inhibition is 1.71% (inactive).
`CCCCCCCCN1C(=O)[C@@H](CC(=O)NCc2ccccc2)C[C@@]2(C(=O)OC)C1=C[C@H](C(C)(C)C)O[C@@H]2C`: the inhibition was 0.32% (inactive).
Turning to `COc1ccc(CCNC(=O)c2ccccc2-c2ccccc2C(=O)O)cc1OC`, the inhibition is -1.11% (inactive).
For the compound `CCn1cc(/C=C(\NC(=O)c2ccc(C)cc2)C(=O)NCCN2CCOCC2)c2ccccc21`, the inhibition is 4.67% (active).
On to `O=C1/C(=C\Nc2ccccc2)CCN1c1ncccn1`, for which the inhibition is 5.03% (active).
Turning to `Cc1ccc(NC(=O)N2c3ccccc3SC2c2ccco2)c(C)c1` (stereo not drawn), the inhibition is -0.74% (inactive).
As for `CC(C)CNc1cccc2c1S(=O)(=O)N[C@H](CC(C)C)CO2`, the inhibition was 2.13% (inactive).
`CC(C)(C)c1ccc(S(=O)(=O)NCC2CCN(C(=O)C(=O)c3cc4ccccc4o3)CC2)cc1`: the inhibition was 1.27% (inactive).
`CC[C@H](NC(=O)[C@H](Cc1ccccc1)NC(=O)[C@H]1O[C@@H](n2cnc3c(=O)[nH]c(N)nc32)[C@H](O)[C@@H]1O)c1ccccc1`: the inhibition is 0.98% (inactive).
Turning to `CSc1nc(N(C)NC(=O)c2cccc(C)c2)c2ccccc2n1`, the inhibition was 0.74% (inactive).
As for `CC(C)OP(=O)(OC(C)C)C(Nc1ccccc1)c1cccc([N+](=O)[O-])c1` (stereo not drawn), the inhibition was 1.56% (inactive).
Consider `Cn1nc(C(=O)OCC(=O)N(Cc2ccccc2)C(C)(C)C)c2ccccc2c1=O`, for which the inhibition is -1.57% (inactive).
As for `CN(Cc1ccccc1)C(=O)[C@@H]1CCCN1C(=O)[C@@H]1CCCN1C(=O)c1c(F)cccc1F`, the inhibition is 1.12% (inactive).
As to `COC(=O)c1cc2c(c3c4ccccc4n(S(=O)(=O)c4cccc(C)c4)c13)C(=O)N(Cc1ccccc1)C2`, the inhibition is 0.16% (inactive).
With `COc1ccc(C2=NS(=O)(=O)N(C)C(C(=O)NC(C)c3ccccc3)=C2)cc1` (stereo not drawn) the figure was 4.29% (inactive); with `Cc1cccc(C)c1NC(=O)C(Cl)C(=O)c1ccccc1` (stereo not drawn), -0.19% (inactive); with `O=C(CNC(=O)C1COc2ccccc2O1)N/N=C/c1cc(Br)c(O)c(Br)c1` (stereo not drawn), 4.96% (active).
For `O=C(CC(=O)c1cccnc1)c1ccccc1`, the inhibition was 2.87% (inactive).
As to `CN1C(=O)C(Br)(Br)CC1c1cccnc1` (stereo not drawn), the inhibition is 1.57% (inactive).
The same measure for `Cc1c(-c2ccccc2)cn2c1-c1ccc(C)n1CC2`: 2.59% (inactive).

Broadly, the inhibition is the relative decrease from the control value, in per cent.
